Experimental data taken from PubChem BioAssay (Tox21).
Results filed as inconclusive are left out. Where a call stands in place of a potency, no number is given. A number with no mark means an inactive call. Calls of active or inactive are those of the source. Unless noted, calls follow the shape of the dose curve; as a rule, active = well fitted curve in the direction sought with a large enough effect in the repeat runs; inconclusive = weak or mixed curves; inactive = no such curve, though single readings can be large; an effect the other way counts as inactive or inconclusive.

target: Androgen receptor (Homo sapiens) (UniProt P10275); assay: qHTS assay to identify small molecule antagonists of the androgen receptor (AR) signaling pathway using the MDA cell line in the presence of 0.5 nM R1881 (AID 1259243); details: MDA-kb2 MMTV-luciferase, R1881 0.5 nM, 16 h; series mostly up to 42.5 µM; also: nearly all actives have a fitted effect of over 50% in size
Sequence (P10275 whole entry, looked up): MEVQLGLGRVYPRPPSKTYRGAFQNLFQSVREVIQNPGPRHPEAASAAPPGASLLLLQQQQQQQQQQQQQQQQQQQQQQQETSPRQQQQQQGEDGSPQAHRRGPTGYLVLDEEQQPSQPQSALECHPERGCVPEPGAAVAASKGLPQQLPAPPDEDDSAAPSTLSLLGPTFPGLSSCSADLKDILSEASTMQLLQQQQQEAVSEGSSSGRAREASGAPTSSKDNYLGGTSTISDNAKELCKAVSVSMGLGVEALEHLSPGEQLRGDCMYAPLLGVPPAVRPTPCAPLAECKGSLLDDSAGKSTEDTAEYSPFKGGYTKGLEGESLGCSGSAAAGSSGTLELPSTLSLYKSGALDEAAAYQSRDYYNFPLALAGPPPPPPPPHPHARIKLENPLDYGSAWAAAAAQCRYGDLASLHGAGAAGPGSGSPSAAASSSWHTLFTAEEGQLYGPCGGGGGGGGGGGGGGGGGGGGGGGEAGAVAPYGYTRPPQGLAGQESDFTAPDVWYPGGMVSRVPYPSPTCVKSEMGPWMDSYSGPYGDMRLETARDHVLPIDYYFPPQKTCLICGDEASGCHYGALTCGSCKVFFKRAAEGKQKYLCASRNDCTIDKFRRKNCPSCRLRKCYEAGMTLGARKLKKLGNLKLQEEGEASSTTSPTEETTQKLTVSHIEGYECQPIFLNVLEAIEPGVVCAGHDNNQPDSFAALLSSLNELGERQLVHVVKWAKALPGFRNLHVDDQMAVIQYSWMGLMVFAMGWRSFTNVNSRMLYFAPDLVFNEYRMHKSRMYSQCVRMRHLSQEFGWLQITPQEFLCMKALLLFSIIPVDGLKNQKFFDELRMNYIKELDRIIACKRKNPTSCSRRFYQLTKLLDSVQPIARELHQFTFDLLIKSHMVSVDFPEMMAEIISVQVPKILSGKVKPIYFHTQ
Method in brief: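 Stably transfected MDA-kb2 cells express luciferase from an MMTV promoter bearing both AR and GR response elements. Compounds plus 0.5 nM R1881 (final) were incubated 16 hr at 37C without CO2, then luminescence measured.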

SMILES | outcome
OC(CCN1CCCCC1)(c1ccccc1)c1ccccc1 | inactive
O=C(O)c1ccc(OCCN2CCCCC2)cc1 | inactive
CCNC(=O)/C=C/c1cccc(Br)c1 | inactive
O=CN1CCOCC1 | inactive

target: Estrogen receptor (Homo sapiens) (UniProt P03372); assay: qHTS assay to identify small molecule antagonists of the estrogen receptor alpha (ER-alpha) signaling pathway using the BG1 cell line in the presence of 0.1 nM 17-beta-estradiol (AID 1259244); details: VM7Luc4E2 (BG1) ERE-luciferase, antagonist mode, 0.1 nM E2, 22 h; series mostly up to 92.4 µM; also: nearly all actives have a fitted effect of over 50% in size
Sequence (P03372 whole entry, looked up): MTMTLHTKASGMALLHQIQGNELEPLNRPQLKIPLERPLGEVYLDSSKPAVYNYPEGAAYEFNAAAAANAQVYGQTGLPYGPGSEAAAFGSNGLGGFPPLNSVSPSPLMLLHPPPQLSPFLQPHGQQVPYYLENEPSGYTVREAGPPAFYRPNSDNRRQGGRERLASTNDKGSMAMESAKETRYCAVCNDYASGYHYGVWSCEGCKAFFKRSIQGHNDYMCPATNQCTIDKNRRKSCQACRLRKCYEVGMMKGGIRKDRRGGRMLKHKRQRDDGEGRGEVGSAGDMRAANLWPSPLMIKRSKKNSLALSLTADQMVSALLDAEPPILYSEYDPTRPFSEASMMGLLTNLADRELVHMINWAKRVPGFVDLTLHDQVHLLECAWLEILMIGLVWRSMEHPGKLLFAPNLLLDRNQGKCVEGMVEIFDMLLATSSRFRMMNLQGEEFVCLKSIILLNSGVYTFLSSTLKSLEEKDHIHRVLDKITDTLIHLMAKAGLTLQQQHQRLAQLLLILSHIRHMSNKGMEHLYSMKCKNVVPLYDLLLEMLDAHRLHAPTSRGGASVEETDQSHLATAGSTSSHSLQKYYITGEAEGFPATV
Method in brief: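 Antagonist mode: compounds in DMSO are pinned onto VM7Luc4E2 reporter cells, 0.1 nM final 17beta-estradiol is added, and after 22 h at 37C luciferase luminescence is measured with ONE-Glo.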

SMILES | Potency | activity change, negative = inhibition
Cc1ccccc1C(=O)N1CC/C(=N\OS(=O)(=O)O)c2ccc(Cl)cc21 | inactive | –
CCOC(=O)CC#N | inactive | –
OC(CCN1CCCCC1)(c1ccccc1)c1ccccc1 | inactive | –
C[N+](C)(C)CC(O)CCl (centres undefined) | inactive | –
CCCCCCCC/C=C\CCCCCCCC(=O)OC[C@@H](O)[C@H]1OC[C@H](O)[C@H]1O | inactive | –
CCCCCCCCOC(C)=O | inactive | –
O=C(O)c1ccc(OCCN2CCCCC2)cc1 | inactive | –
COC(=O)CCC(=O)O | inactive | –
CC(C)COC(=O)/C=C/c1ccccc1 | inactive | –
O=S1(=O)CCCC1 | inactive | –
CC1CCC(C(C)(C)S)C(=O)C1 (centres undefined) | inactive | –
Cc1nc(C)nc(N2C[C@@H](C)N(c3ccnc([C@@H](C)O)n3)[C@@H](C)C2)n1 | inactive | –
NS(=O)(=O)c1ccc(Cl)c(S(N)(=O)=O)c1 | inactive | –
C=CC(C)(O)CC/C=C(\C)CC (centres undefined) | inactive | –
O=C(Nc1cccc(C2=NCCN2)c1)Nc1cccc(C2=NCCN2)c1 | – | -4.15% [at 19 µM]
O=CN1CCOCC1 | inactive | –
Cc1c(C(C)C)c(=O)n(-c2ccccc2)n1C | inactive | –
CC(C)CCC(=O)CCC(C)C | inactive | –
N#CCCOCCOCCC#N | inactive | –
CC(C)(C)c1ccc(C=O)cc1 | inactive | –
CCN(Cc1cccc(S(=O)(=O)O)c1)c1ccccc1 | inactive | –

system: not listed separately; assay: qHTS assay to identify small molecule phospholipidosis (PLD) inducers (AID 1259344; active = well fitted curve in the direction sought with a large enough effect; an effect the other way counts as inactive or inconclusive); details: HepG2 phospholipidosis, LipidTOX Red imaging, 24 h; series mostly up to 38.3 µM
Method in brief: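 Accumulated phospholipid, stained red by LipidTOX during 24 h compound treatment of HepG2 cells at 37 C, is quantified from images as pit number and intensity, normalised per cell using Hoechst-stained nuclei.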

SMILES | PLD induction | outcome
Cc1ccccc1C(=O)N1CC/C(=N\OS(=O)(=O)O)c2ccc(Cl)cc21 | -2.19% [at 7.66 µM] | –
OC(CCN1CCCCC1)(c1ccccc1)c1ccccc1 | – | inactive
CCCCCCCC/C=C\CCCCCCCC(=O)OC[C@@H](O)[C@H]1OC[C@H](O)[C@H]1O | – | inactive
NS(=O)(=O)c1cc2c(cc1Cl)NC(CC1CCCC1)NS2(=O)=O (centres undefined) | – | inactive
CCNC(=O)/C=C/c1cccc(Br)c1 | – | inactive
NS(=O)(=O)c1ccc(Cl)c(S(N)(=O)=O)c1 | – | inactive
O=C(Nc1cccc(C2=NCCN2)c1)Nc1cccc(C2=NCCN2)c1 | – | inactive
C[C@@H]1C[C@H]2[C@@H]3C[C@H](F)C4=CC(=O)C=C[C@]4(C)[C@@]3(F)[C@@H](O)C[C@]2(C)[C@@]1(O)C(=O)CO | – | inactive
Cc1c(C(C)C)c(=O)n(-c2ccccc2)n1C | – | inactive
